Activity calls are given as the source filed them.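 The calls were made as follows: active = calcium response above 60% of the acetylcholine maximum at human M5, as a positive modulator; inactive = the rest.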

In this assay the target is Muscarinic acetylcholine receptor M5 (Homo sapiens) (UniProt P08912). Put plainly: M5 muscarinic receptor positive allosteric modulators, cell-based, single concentration, CHO-K1 hM5, calcium flux (AID 743100). The note with it: CHO-K1 hM5, Fluo-4 calcium flux, ACh EC20, stronger effect = higher value; at 10 µM unless noted. For orientation: Calcium flux is commonly read through the fluorescence of an indicator in the cells.
Muscarinic acetylcholine receptor M5 (Homo sapiens), sequence (P08912 whole entry, looked up): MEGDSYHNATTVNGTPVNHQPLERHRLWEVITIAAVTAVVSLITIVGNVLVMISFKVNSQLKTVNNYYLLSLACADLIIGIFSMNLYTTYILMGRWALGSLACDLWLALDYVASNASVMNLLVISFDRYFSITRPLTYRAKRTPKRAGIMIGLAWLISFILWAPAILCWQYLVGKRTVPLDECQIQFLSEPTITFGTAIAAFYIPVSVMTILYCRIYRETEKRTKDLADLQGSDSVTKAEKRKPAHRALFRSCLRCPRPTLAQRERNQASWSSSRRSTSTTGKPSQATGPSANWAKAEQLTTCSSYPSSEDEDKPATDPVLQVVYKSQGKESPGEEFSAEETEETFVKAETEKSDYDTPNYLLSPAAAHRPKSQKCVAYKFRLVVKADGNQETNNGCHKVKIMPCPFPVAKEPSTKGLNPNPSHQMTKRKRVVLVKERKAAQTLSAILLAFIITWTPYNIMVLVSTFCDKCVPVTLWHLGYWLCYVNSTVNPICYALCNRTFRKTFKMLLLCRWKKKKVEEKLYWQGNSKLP
Turning to `CC1c2ccccc2CCN1C(=O)C1CCN(S(=O)(=O)c2ccc3[nH]ncc3c2)CC1` (stereo not drawn), the % ACh max response was 40.4% (inactive).

Turning to `CCNC(=O)C1(Cc2ccccc2)CCN(S(=O)(=O)c2ccc3occc3c2)CC1`, the % ACh max response was 22.2% (inactive).

`CCN(Cc1ccccc1)C(=O)C1CCN(S(=O)(=O)c2ccc(C(C)=O)cc2)CC1`: the % ACh max response is 58.4% [at 30 µM] (inactive).

Regarding `CCN(Cc1ccccc1)C(=O)C1CCN(S(=O)(=O)c2c(C)noc2C)CC1`, the % ACh max response is 25.9% [at 30 µM] (inactive).

For the molecule `CCN(CC1CCN(S(=O)(=O)c2ccc(OC(F)(F)F)cc2)CC1)C(=O)c1ccccc1`, the % ACh max response was 10.5% (inactive).

Turning to `CCN(Cc1ccc(Oc2ccccc2)cc1)C(=O)C1CCN(S(=O)(=O)c2ccc3cn[nH]c3c2)CC1`, the % ACh max response is 39.1% (inactive).

In the case of `CCN(Cc1cccc(F)c1)C(=O)C1CCN(S(=O)(=O)c2ccc3cn[nH]c3c2)CC1`, the % ACh max response was 84.8% (active).

As for `CCN(Cc1ccccc1C#N)C(=O)C1CCN(S(=O)(=O)c2ccc3cn[nH]c3c2)CC1`, the % ACh max response is 36.8% (inactive).

Turning to `CCN(CC1CCN(S(=O)(=O)c2ccc(OC)cc2)CC1)C(=O)c1ccccc1`, the % ACh max response is 15.2% (inactive).

Regarding `CC1c2ccccc2CCN1C(=O)C1CCN(S(=O)(=O)c2ccc3occc3c2)CC1` (stereo not drawn), the % ACh max response was 28.5% (inactive).

Take `COc1cccc(S(=O)(=O)N2CCC(CN(Cc3ccccc3)C(C)=O)CC2)c1`: the % ACh max response was 12.7% (inactive).

For the molecule `CCN(Cc1ccccc1)C(=O)C1CCN(S(=O)(=O)c2ccc3ncccc3c2)CC1`, the % ACh max response was 63.4% [at 30 µM] (active).

`CCN(Cc1ccccc1)C(=O)C1CCN(S(=O)(=O)Cc2ccccc2Br)CC1`: the % ACh max response is 5.25% [at 30 µM] (inactive).

For the molecule `CCN(Cc1ccccc1)C(=O)C1CCN(S(=O)(=O)c2cccc3nsnc23)CC1`, the % ACh max response was 40.8% [at 30 µM] (inactive).

For `CCN([C@H](C)c1ccccc1)S(=O)(=O)C1CCN(S(=O)(=O)c2ccc3cn[nH]c3c2)CC1`, the % ACh max response is 19.4% (inactive).

For `CCN(C(=O)C1CCN(S(=O)(=O)c2ccc(OC)cc2)CC1)[C@H](C)c1ccccc1`, the % ACh max response is 91.8% [at 30 µM] (active).

Take `CCN(Cc1ccccc1)C(=O)C1CCN(S(=O)(=O)c2cc(C)ccc2C)CC1`: the % ACh max response is 24.5% [at 30 µM] (inactive).

As to `CCN(Cc1ccccc1)C(=O)C1CCN(S(=O)(=O)c2ccc(C)cc2)CC1`, the % ACh max response was 73.7% [at 30 µM] (active).

Consider `CCN(Cc1cc(F)ccc1F)C(=O)C1CCN(S(=O)(=O)c2ccc3cn[nH]c3c2)CC1`, for which the % ACh max response is 57.2% (inactive).

As to `CCN(Cc1ccccc1)C(=O)C1CCN(S(=O)(=O)c2cccnc2Cl)CC1`, the % ACh max response is 30% [at 30 µM] (inactive).

Take `CCN(Cc1ccccc1)C(=O)C1CCN(S(=O)(=O)c2ccccn2)CC1`: the % ACh max response is 36.4% (inactive).

Turning to `CCN(Cc1ccccc1)C(=O)C1CCN(S(=O)(=O)c2ccc3nn(C)cc3c2)CC1`, the % ACh max response was 51.4% (inactive).

With `CCN(Cc1ccccc1)C(=O)C1CCN(S(=O)(=O)c2ccc3c(cnn3C)c2)CC1`, the % ACh max response was 63.3% (active).

Turning to `CCN(CC1CCN(S(=O)(=O)c2ccc3cn[nH]c3c2)CC1)C(=O)c1ccccc1`, the % ACh max response is 13.7% (inactive).

As to `CCN(Cc1ccccc1)C(=O)C1CCN(S(=O)(=O)Cc2ccc(Cl)cc2)CC1`, the % ACh max response is 16% [at 30 µM] (inactive).

With `CCN(C(=O)C1CCN(S(=O)(=O)N(C)C)CC1)[C@H](C)c1ccccc1`, the % ACh max response is 29.1% (inactive).

`CCN(Cc1ccccc1)C(=O)C1CCN(S(=O)(=O)c2cccnc2)CC1`: the % ACh max response is 34.5% (inactive).

Turning to `CCN(Cc1ccccc1)C(=O)C1CCN(S(=O)(=O)c2ccc(C(F)(F)F)nc2)CC1`, the % ACh max response is 56.9% [at 30 µM] (inactive).

Consider `CCN(Cc1ccccc1)C(=O)C1CCN(S(=O)(=O)c2ccc3occc3c2)CC1`, for which the % ACh max response was 82.1% [at 30 µM] (active).

As for `CCN(Cc1ccccc1)C(=O)C1CCN(S(=O)(=O)c2cnc[nH]2)CC1`, the % ACh max response is 33.7% [at 30 µM] (inactive).

As to `CCN(Cc1ccccc1)C(=O)C1CCN(S(=O)(=O)CC(C)C)CC1`, the % ACh max response is 21.3% [at 30 µM] (inactive).

As to `COc1ccc(S(=O)(=O)N2CCC(CN(Cc3ccccc3)C(C)=O)CC2)cc1`, the % ACh max response is 11.8% (inactive).

With `CCN(Cc1ccccc1)C(=O)C1CCN(S(=O)(=O)Cc2cccc(C(F)(F)F)c2)CC1`, the % ACh max response is 25.5% [at 30 µM] (inactive).
